{
  "source": "paper PMC12864922",
  "about": "“TDP-43 directly inhibits mRNA accumulation in neurites through modulation of mRNA stability”",
  "binders": {"B1": {"name": "ENSMUSG00000028439.233|Fam219a (ssRNA)", "RNA": "GGGAGUUCUACAGUCCGACGAUCGCUUCGAUAUCCGCAUGCUACACCGACAGAGUCUUUUCAUACCAGAAGGAAUUUCUUCACAGGAGUUUCUGCAAAAGACUAUGACAUCUGUGUGUCUGUGGUCUCACGAGGUACCUGGAGGUGUAUGUGCACGGACAUGGGAAGUACGUGAAGAUUUAUUUCGGGAAAAGUGGUGUGUGUGUAGCUGUACUGGGUGUCAUGUAUGCUGUUGCUUCUGCUGCUGGUCUGGUCUGAGGGAGGAAAGCUGAGGCUGUAGCUCAGUGAGAUGGUGGCUCUCCCACUCUUGCGGUCGCACUAGUGUGGAAUUCUCGGGUGUCAAGG"}, "B2": {"name": "ENSMUSG00000058297.19|Spock2 (ssRNA)", "RNA": "GGGAGUUCUACAGUCCGACGAUCGCUUCGAUAUCCGCAUGCUACGACGGCCUCGGCAGGCCAGGGUGCCGACGGCCAGAAAGACAGGCCAGAAGAGACCUGGACAACAGCAGGCAACUUAGCAAAUGGAUCCGGAAGUCAGUGCGGAGGACCCUGGCUCCAGUGGGGGAGGACUGGGGAGUGUGGCUUGUGUGUAUGUGUGAUAUGAGAUGUGUGUGUAUGAUGUGAGAUGUGAGUGUGUGAUGUGAGAUGUGUGUAUGUGAGAUGUGUGUGUGUGUGUGUGUGUGUGUGAUGUGAGUCACCCCUCUUGCGGUCGCACUAGUGUGGAAUUCUCGGGUGUCAAGG"}, "B3": {"name": "ENSMUSG00000058297.22|Spock2 (ssRNA)", "RNA": "GGGAGUUCUACAGUCCGACGAUCGCUUCGAUAUCCGCAUGCUAAGGGUGCCGACGGCCAGAAAGACAGGCCAGAAGAGACCUGGACAACAGCAGGCAACUUAGCAAAUGGAUCCGGAAGUCAGUGCGGAGGACCCUGGCUCCAGUGGGGGAGGACUGGGGAGUGUGGCUUGUGUGUAUGUGUGAUAUGAGAUGUGUGUGUAUGAUGUGAGAUGUGAGUGUGUGAUGUGAGAUGUGUGUAUGUGAGAUGUGUGUGUGUGUGUGUGUGUGUGUGAUGUGAGUCACCCAAAGGUCCCUAUGUUAUUCUCUUGCGGUCGCACUAGUGUGGAAUUCUCGGGUGUCAAGG"}, "B4": {"name": "ENSMUSG00000058297.20|Spock2|131:135;139:152;161:172;186:192;201:210;216:241 (ssRNA)", "RNA": "GGGAGUUCUACAGUCCGACGAUCGCUUCGAUAUCCGCAUGCUACCUCGGCAGGCCAGGGUGCCGACGGCCAGAAAGACAGGCCAGAAGAGACCUGGACAACAGCAGGCAACUUAGCAAAUGGAUCCGGAAGUCAGUGCGGAGGACCCUGGCUCCAGUGGGGGAGGACUGGGGACACACGCUACACACAUACACACAUAUGAGAACACACACAUACAUGUGAGAUGUGACACACACAUGUGAGAACACACAUACUGAGAACACACACACACACACACACACACACAUGUGAGUCACCCAAAGGUCUCUUGCGGUCGCACUAGUGUGGAAUUCUCGGGUGUCAAGG"}, "B5": {"name": "ENSMUSG00000058297.21|Spock2|125:129;133:146;155:166;180:186;195:204;210:235 (ssRNA)", "RNA": "GGGAGUUCUACAGUCCGACGAUCGCUUCGAUAUCCGCAUGCUACAGGCCAGGGUGCCGACGGCCAGAAAGACAGGCCAGAAGAGACCUGGACAACAGCAGGCAACUUAGCAAAUGGAUCCGGAAGUCAGUGCGGAGGACCCUGGCUCCAGUGGGGGAGGACUGGGGACACACGCUACACACAUACACACAUAUGAGAACACACACAUACAUGUGAGAUGUGACACACACAUGUGAGAACACACAUACUGAGAACACACACACACACACACACACACACAUGUGAGUCACCCAAAGGUCCCUAUCUCUUGCGGUCGCACUAGUGUGGAAUUCUCGGGUGUCAAGG"}, "B6": {"name": "ENSMUSG00000058297.5|Spock2|221:225;229:242;251:259 (ssRNA)", "RNA": "GGGAGUUCUACAGUCCGACGAUCGCUUCGAUAUCCGCAUGCUAAGAAGAGGCAGGGGAGGAGGCCGAGGAGGAGGAGGGUGAGGCGGGUGAGGCAGAUGAUGGAGGCUACAUCUGGUAGAUAGCCCUCGACGGCCUCGGCAGGCCAGGGUGCCGACGGCCAGAAAGACAGGCCAGAAGAGACCUGGACAACAGCAGGCAACUUAGCAAAUGGAUCCGGAAGUCAGUGCGGAGGACCCUGGCUCCAGUGGGGGAGGACUGGGGACACACGCUACACACAUACACACAUAUGAGAACACACACAACUCUUGCGGUCGCACUAGUGUGGAAUUCUCGGGUGUCAAGG"}, "B7": {"name": "ENSMUSG00000058297.18|Spock2 (ssRNA)", "RNA": "GGGAGUUCUACAGUCCGACGAUCGCUUCGAUAUCCGCAUGCUAAGCCCUCGACGGCCUCGGCAGGCCAGGGUGCCGACGGCCAGAAAGACAGGCCAGAAGAGACCUGGACAACAGCAGGCAACUUAGCAAAUGGAUCCGGAAGUCAGUGCGGAGGACCCUGGCUCCAGUGGGGGAGGACUGGGGAGUGUGGCUUGUGUGUAUGUGUGAUAUGAGAUGUGUGUGUAUGAUGUGAGAUGUGAGUGUGUGAUGUGAGAUGUGUGUAUGUGAGAUGUGUGUGUGUGUGUGUGUGUGUGUGAUGUGAGCUCUUGCGGUCGCACUAGUGUGGAAUUCUCGGGUGUCAAGG"}, "B8": {"name": "ENSMUSG00000058297.18|Spock2|143:147;151:164;173:184;198:204;213:222;228:253 (ssRNA)", "RNA": "GGGAGUUCUACAGUCCGACGAUCGCUUCGAUAUCCGCAUGCUAAGCCCUCGACGGCCUCGGCAGGCCAGGGUGCCGACGGCCAGAAAGACAGGCCAGAAGAGACCUGGACAACAGCAGGCAACUUAGCAAAUGGAUCCGGAAGUCAGUGCGGAGGACCCUGGCUCCAGUGGGGGAGGACUGGGGACACACGCUACACACAUACACACAUAUGAGAACACACACAUACAUGUGAGAUGUGACACACACAUGUGAGAACACACAUACUGAGAACACACACACACACACACACACACACAUGUGAGCUCUUGCGGUCGCACUAGUGUGGAAUUCUCGGGUGUCAAGG"}, "B9": {"name": "ENSMUSG00000058297.20|Spock2 (ssRNA)", "RNA": "GGGAGUUCUACAGUCCGACGAUCGCUUCGAUAUCCGCAUGCUACCUCGGCAGGCCAGGGUGCCGACGGCCAGAAAGACAGGCCAGAAGAGACCUGGACAACAGCAGGCAACUUAGCAAAUGGAUCCGGAAGUCAGUGCGGAGGACCCUGGCUCCAGUGGGGGAGGACUGGGGAGUGUGGCUUGUGUGUAUGUGUGAUAUGAGAUGUGUGUGUAUGAUGUGAGAUGUGAGUGUGUGAUGUGAGAUGUGUGUAUGUGAGAUGUGUGUGUGUGUGUGUGUGUGUGUGAUGUGAGUCACCCAAAGGUCUCUUGCGGUCGCACUAGUGUGGAAUUCUCGGGUGUCAAGG"}, "B10": {"name": "ENSMUSG00000058297.21|Spock2 (ssRNA)", "RNA": "GGGAGUUCUACAGUCCGACGAUCGCUUCGAUAUCCGCAUGCUACAGGCCAGGGUGCCGACGGCCAGAAAGACAGGCCAGAAGAGACCUGGACAACAGCAGGCAACUUAGCAAAUGGAUCCGGAAGUCAGUGCGGAGGACCCUGGCUCCAGUGGGGGAGGACUGGGGAGUGUGGCUUGUGUGUAUGUGUGAUAUGAGAUGUGUGUGUAUGAUGUGAGAUGUGAGUGUGUGAUGUGAGAUGUGUGUAUGUGAGAUGUGUGUGUGUGUGUGUGUGUGUGUGAUGUGAGUCACCCAAAGGUCCCUAUCUCUUGCGGUCGCACUAGUGUGGAAUUCUCGGGUGUCAAGG"}, "B11": {"name": "ENSMUSG00000058297.19|Spock2|137:141;145:158;167:178;192:198;207:216;222:247 (ssRNA)", "RNA": "GGGAGUUCUACAGUCCGACGAUCGCUUCGAUAUCCGCAUGCUACGACGGCCUCGGCAGGCCAGGGUGCCGACGGCCAGAAAGACAGGCCAGAAGAGACCUGGACAACAGCAGGCAACUUAGCAAAUGGAUCCGGAAGUCAGUGCGGAGGACCCUGGCUCCAGUGGGGGAGGACUGGGGACACACGCUACACACAUACACACAUAUGAGAACACACACAUACAUGUGAGAUGUGACACACACAUGUGAGAACACACAUACUGAGAACACACACACACACACACACACACACAUGUGAGUCACCCCUCUUGCGGUCGCACUAGUGUGGAAUUCUCGGGUGUCAAGG"}},
  "note": "Whole data set: some 9,900 sequences, median “r (bound/input frequency ratio)” near 0.7, cut for the highest 2% near 6.5. Shown is part of a subset that was picked to be rich in the highest values.",
  "data": [
    {"biological_target": "TDP-43 (Homo sapiens, UniProt Q13148 1-414)", "sequence (Q13148 whole entry)": "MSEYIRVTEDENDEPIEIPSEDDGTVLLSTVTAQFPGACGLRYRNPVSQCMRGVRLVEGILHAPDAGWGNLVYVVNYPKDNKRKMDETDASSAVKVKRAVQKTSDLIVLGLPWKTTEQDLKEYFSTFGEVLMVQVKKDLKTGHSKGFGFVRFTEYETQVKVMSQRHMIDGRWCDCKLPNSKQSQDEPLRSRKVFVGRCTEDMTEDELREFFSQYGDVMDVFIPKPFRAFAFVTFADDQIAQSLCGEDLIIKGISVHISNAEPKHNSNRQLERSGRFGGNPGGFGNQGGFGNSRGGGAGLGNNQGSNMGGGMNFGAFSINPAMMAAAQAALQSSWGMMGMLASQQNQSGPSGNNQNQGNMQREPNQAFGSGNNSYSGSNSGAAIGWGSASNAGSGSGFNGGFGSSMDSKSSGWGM", "assay": "RNA Bind-n-Seq with designed 260-mer pool; 25 mM Tris-HCl, 150 mM KCl, 3 mM MgCl2, BSA (printed 500 mg/mL), 20 units/mL SUPERase IN; pH not stated; 500 nM RNA pool, 1 h, 4 C; TDP-43 5, 50, 500 nM; high values mean tight binding", "conditions": "protein: recombinant; tags: SBP (GST cleaved off with PreScission; pGEX-GST-SBP)", "method_in_brief": "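Streptavidin beads captured recombinant SBP-tagged TDP-43 at 5, 50 or 500 nM, and the beads were incubated for 1 h at 4 °C with 500 nM of an in vitro-transcribed pool of 260-nt 3′ UTR oligos in 25 mM Tris-HCl, 150 mM KCl, 3 mM MgCl2, BSA and SUPERase IN. After washing, bound RNA was eluted with biotin, reverse transcribed, PCR-amplified and sequenced. Binding is reported as R, the mapped-read-normalized abundance of each oligo in the bound sample divided by its abundance in the input. Two independent protein batches served as duplicates.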", "values": [
      {"binder": "B1", "binding signal": "3.93 R (bound/input frequency ratio)"},
      {"binder": "B2", "binding signal": "6.67 R (bound/input frequency ratio)"},
      {"binder": "B3", "binding signal": "5.79 R (bound/input frequency ratio)"},
      {"binder": "B4", "binding signal": "1.82 R (bound/input frequency ratio)"},
      {"binder": "B5", "binding signal": "2.78 R (bound/input frequency ratio)"},
      {"binder": "B6", "binding signal": "2.97 R (bound/input frequency ratio)"},
      {"binder": "B7", "binding signal": "7.4 R (bound/input frequency ratio)"},
      {"binder": "B8", "binding signal": "3.16 R (bound/input frequency ratio)"},
      {"binder": "B9", "binding signal": "8.16 R (bound/input frequency ratio)"},
      {"binder": "B10", "binding signal": "6.78 R (bound/input frequency ratio)"},
      {"binder": "B11", "binding signal": "3.73 R (bound/input frequency ratio)"}
    ]}
  ]
}
